From PubChem BioAssay AID624171 (National Center for Advancing Translational Sciences (NCATS), 2012)
Out of some 410,000 compounds screened, about 1,200 (0.29%) were called active. Another 2% or so got no clear call; they are omitted. Calls follow the shape of the dose curve; as a rule, active = well fitted activation curve with a large enough effect; inconclusive = small, poorly fitted or top-dose-only effect; inactive = flat fitted curve, though single readings scatter. What follows is part of a selection rich in actives, with near analogues and random picks from the rest.

Assay: qHTS of Nrf2 Activators; also: nearly all actives have a fitted effect of over 65% in size; as to activation: % of control where 0% means no effect
Conditions: AREc32 ARE-luciferase reporter (MCF7-derived line), luminescence, 24 h; series mostly up to 46.1 µM; activation: at the top concentration
Procedure, shortened: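 Luciferase luminescence (Steady-Glo, 30 min at room temperature) served as the read-out of ARE activation in AREc32 cells treated with compounds for 24 hr at 37 deg C.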
Potency is read from the fitted curve at half-maximal effect.

| Compound | activation | Potency |
| --- | --- | --- |
| Cc1nnc(NC(=O)/C=C/c2ccco2)s1 | – | 3.55 µM (active) |
| O=C1CSC2(C(=O)N(Cc3ccccc3)c3ccccc32)N1c1cccc(F)c1 (stereo not given) | 1.27% (inactive) | – |
| COC(=O)c1ccc2nc(-c3ccc(Cl)cc3)c(Cc3cccc(F)c3)n2c1 | 0.65% (inactive) | – |
| CC(C)(C)OC(=O)N1CCC(c2c(C(=O)NCCc3ccsc3)cnn2-c2ccc(F)cc2F)CC1 | 3.21% (inactive) | – |
| CCc1cccc(NC(=O)COC(=O)C2CCN(c3ccc(C(F)(F)F)cn3)CC2)c1 | -0.0951% (inactive) | – |
| CCCc1nc2c3ccccc3ccn2c1Cc1ccccc1C(F)(F)F | 10.7% (inactive) | – |
| Cc1cccc(OCC(=O)N(Cc2ccc(C(C)C)cc2)Cc2ccco2)c1C | 1.44% (inactive) | – |
| Cc1cccc(NC(=O)CSc2nnc(CNC(=O)c3cccc(C)c3)n2-c2ccccc2)c1 | -0.11% (inactive) | – |
| Cn1c(=O)c2c(n3c4ccccc4nc13)NC(=O)CC2c1cccc(Cl)c1 (stereo not given) | 1.12% (inactive) | – |
| O=C(Nc1cc(-c2nc3ncccc3o2)ccc1Cl)c1ccco1 | – | 6.31 µM (active) |
| COc1ccc(N2C(=O)CC(N3CCC(C(N)=O)CC3)C2=O)cc1 (stereo not given) | 2.6% (inactive) | – |
| CCOc1ccccc1C(=O)NC1(C(F)(F)F)C(=O)Nc2c1c(=O)[nH]c(=O)n2-c1ccc(F)cc1 (stereo not given) | -0.547% (inactive) | – |
| COc1ccc(N2C(=O)C3C(C2=O)C(C(=O)c2ccccc2)N2CCCC32)cc1 (stereo not given) | – | 12.6 µM (active) |
| O=C(/C=C/c1cccc([N+](=O)[O-])c1)OCC(=O)N1CCOCC1 | 14.8% (inactive) | – |
| CCOC(=O)c1ccc(N2C(=O)c3[nH]nc(-c4ccccc4)c3C2c2ccc(C(C)C)cc2)cc1 (stereo not given) | -0.391% (inactive) | – |
| O=C(CSc1n[nH]c(=O)n1-c1ccccc1)Nc1ccccc1C(F)(F)F | 0.332% (inactive) | – |
| CCc1nn(CC(=O)NCC(C)c2ccccc2)c(=O)c2cc3occc3n12 (stereo not given) | 3.24% (inactive) | – |
| N/C(=N\OS(=O)(=O)c1cccc([N+](=O)[O-])c1)c1ccncc1 | -1.41% (inactive) | – |
| Cc1ccc(-c2ccnc3nc(Sc4ncc(C(F)(F)F)cc4Cl)nn23)cc1 | 3.01% (inactive) | – |
| CCOc1ccccc1C(=O)Nc1ccc2c(c1)N(C)C(=O)c1ccccc1S2 | 0.563% (inactive) | – |

| Compound | activation | Potency |
| --- | --- | --- |
| CCSc1ncc(Cl)c(C(=O)Nc2c(C(=O)c3ccccc3)oc3ccccc23)n1 | 1.26% (inactive) | – |
| CCOC(=O)c1c(NC(C)=O)c2c3c(sc2n1Cc1c(C)cc(C)cc1C)CCCC3 | 7.04% (inactive) | – |
| CCC(C(=O)Nc1cc(OC)ccc1OC)n1c(=O)c(C(F)(F)F)nc2ccccc21 (stereo not given) | -0.375% (inactive) | – |
| FC(F)(F)c1cc(Nc2nc3ccccc3c3nncn23)ccc1Cl | -0.119% (inactive) | – |
| COC(=O)c1ccc2nc(-c3ccc(F)cc3)c(Cc3ccc(C)cc3)n2c1 | 16.6% (inactive) | – |
| Cc1ccc(Cc2c(-c3ccco3)nc3ccc(Cl)cn23)cc1 | – | 12.6 µM (active) |
| COc1ccc2oc(=O)c(-c3cn4c(n3)sc3cc(OC)ccc34)cc2c1 | 0.368% (inactive) | – |
| COc1ccc(NC(=O)c2sc3nc(-c4cc5cccc(OC)c5oc4=O)[nH]c(=O)c3c2C)cc1 | -0.615% (inactive) | – |
| O=C(Nc1cccc2cccnc12)c1cccc2c(Br)cccc12 | -0.813% (inactive) | – |
| COc1ccc(/C=C/C(=O)c2cc(Br)ccc(=O)c2O)cc1 | – | 12.6 µM (active) |
| COc1c(Cl)cc(Cl)cc1C(=O)Nc1cccc2cccnc12 | 4.52% (inactive) | – |
| Cc1ccccc1C(=O)OC1OC(=O)C(Cl)=C1Nc1ccccc1 (stereo not given) | – | 15.8 µM (active) |
| COc1cc2c(cc1NC(=O)COC(=O)/C=C/c1ccccc1)oc1ccccc12 | 4.04% (inactive) | – |
| CNc1ccc(-c2nc(-c3ccco3)no2)cc1[N+](=O)[O-] | – | 1.41 µM (active) |
| S=c1[nH]nc(/C=C/c2ccccc2)o1 | -1.05% (inactive) | – |
| O=S(=O)(c1ccc(F)cc1)N1CCN(Cc2ccccc2C(F)(F)F)CC1 | -0.452% (inactive) | – |
| COc1ccc(-c2nnc(SCC(=O)Nc3ccc(C(C)C)cc3)nc2-c2ccc(OC)c(OC)c2)cc1OC | 4.8% (inactive) | – |
| O=C(c1ccncc1)N1CCN(S(=O)(=O)c2cccc([N+](=O)[O-])c2)CC1 | 2.53% (inactive) | – |
| O=C(c1ccc(F)cc1)n1c(=S)nc2ccccn21 | – | 2.51 µM (active) |
| O=C(NCCc1csc(-c2ccc(C(F)(F)F)cc2)n1)C(=O)Nc1ccc(F)c(Cl)c1 | 0.286% (inactive) | – |
